Screening results deposited in PubChem by National Center for Advancing Translational Sciences (NCATS).
Compounds with a hit are over-represented: about 3.8% of the library has one in this group of screens.
ATXN2 expr inh = Primary qHTS for Inhibitors of ATXN expression; HEK-293 ATXN2-luciferase reporter, luminescence, 24 h; Potency, µM (series often up to 57 µM), without a hit: top-dose activity change, negative = inhibition, actives largely listed as inhibitors; actives 0.72% (n = 360,000); AID 1745845, 2022; note: % is set by controls: 0 for no effect and ±100 for the full control effect; nearly all actives have a fitted effect of over 55% in size
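qHTS (up to 57 uM final) was run with 24 h compound exposure of reporter cells at 37 °C. Each well was multiplexed: SteadyGlo luminescence measured ATXN2-luciferase expression after a fluorogenic Gly-Phe-AFC viability readout (25 uM final).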
A549 tox = Nrf2 qHTS screen for inhibitors: counterscreen for cytotoxicity; A549 ARE-Fluc cells, CellTiter-Fluor viability, 18-24 h; Potency, µM (doses to about 46 µM), inactives show top-dose activity change, negative = cytotoxicity, usual class: inhibitors; actives 0.16% (n = 390,000); note: % is set by controls: 0 for no effect and ±100 for the full control effect
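A549 ARE-Fluc cells in 5% FBS OPTI-MEM, 5000 cells/well, rested 2 h then exposed to compounds in concentration-response for 18-24 h at 37 °C. Viability by CellTiter-Fluor fluorescence (Ex 405/Em 525) after 30 min; luciferase luminescence (BugLite, 15 min, RT) read afterwards.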
TGFb inhibitor = qHTS for Inhibitors of TGF-b; HepG2 CAGA-GFP TGF-b/SMAD3 reporter, GFP fluorescence, 18 h; TGF-beta stimulated, 500 pg/mL final; Potency, µM (titrated, usually from 46.1 µM), for the others: top-dose activity, negative = inhibition, most hits filed as inhibitors; actives 1.2% (n = 410,000); AID 588855, 2011; note: % is set by controls: 0 for no effect and ±100 for the full control effect; nearly all actives have a fitted effect of over 65% in size
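GFP signal (ex488/em500-530) from TGF-beta-stimulated HEPG2 CAGA-GFP cells, 500 pg/mL final, 18 h at 37 degrees C in DMEM plus 1% FBS, normalized to unstimulated and DMSO-stimulated controls.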
Nrf2 block = Nrf2 qHTS screen for inhibitors; A549 ARE-Fluc reporter, luciferase luminescence, 18-24 h; AID 504444, 2011; Potency, µM (highest dose often 46 µM), for inactives: at the top dose activity change, negative = inhibition, usual class: inhibitors; actives 2.1% (n = 360,000); note: % is set by controls: 0 for no effect and ±100 for the full control effect; nearly all actives have a fitted effect of over 60% in size
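Concentration-response testing used A549 ARE_Fluc cells at 5000 cells/well. Following an 18-24 h compound incubation, viability was read by fluorescence (Ex 405/Em 525) and luciferase output by luminescence.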
ATXN viability = Viability Counterscreen for Primary qHTS for Inhibitors of ATXN expression; S2 cells (HEK-293 line with an ATXN2-luciferase reporter) viability, CellTiter-Fluor protease fluorescence, 24 h; Potency, µM (titrated, usually from 56.7 µM), actives largely listed as cytotoxic; actives 0.49% (n = 400,000); AID 651635, 2014; note: nearly all actives have a fitted effect of over 40% in size
HepG2 viability = qHTS for Inhibitors of TGF-b: Cytotox Counterscreen; HepG2 CAGA-GFP viability, ATP luminescence, 18 h; Potency, µM (series often up to 46.1 µM), inactives show at the top dose activity change, negative = cytotoxicity, hits mostly cytotoxic; actives 0.76% (n = 410,000)
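CellTiter-Glo luminescence gave cytotoxicity after 18 hours at 37 degrees C. The cells were HepG2 CAGA-GFP in 1% FBS DMEM, stimulated with 500 pg/mL TGF-beta after compound addition. %Activity was normalised to no-cell wells (complete cell-killing) and DMSO (no toxicity), and curves were fitted and classified.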
* hit, by the source's call; i = inactive; ? = inconclusive; / = no result shown; [ ] = remark or other dose. Calls come from the whole dose curve; as a rule, active = well fitted curve in the direction sought with a large enough effect; inconclusive = small, poorly fitted or top-dose-only effect, or another doubt; inactive = no such curve, though single readings can be large; an effect the other way counts as inactive or inconclusive. Potency is the fitted concentration of half-maximal effect.

SMILES	ATXN2 expr inh	A549 tox	TGFb inhibitor	Nrf2 block	ATXN viability	HepG2 viability
Fc1ccc(C(CCNCc2ccccn2)c2ccc(Cl)cc2)cc1 (centres undefined)	-31%	-2%	?	20%	i	13µM*
C[C@@H]1CN([C@H](C)CO)S(=O)(=O)c2ccc(-c3ccc(C#N)cc3)cc2O[C@H]1CN(C)C(=O)Nc1cc(F)ccc1F	16µM*	/	-2%	/	?	-11%
CC(OC(=O)CC1Sc2ccccc2NC1=O)C(=O)NC1CCCC1 (centres undefined)	-2%	0%	-6%	2%	i	2%
Cc1ccc(C)[n+](CC(=O)c2ccc(-c3ccccc3)cc2)c1	?	8%	?	-7%	i	-43%
CN(C)S(=O)(=O)n1ccnc1	-6%	-2%	-2%	/	i	-1%
CCCCCC(=O)N1C[C@@H](n2cc(-c3ccc(F)cc3)nn2)[C@H](O)C[C@@H]1c1ccc(OC)cc1	0%	/	-1%	/	?	-10%
CC(=NNC(=S)Nc1ccc(C)cc1)c1ccccn1	-60%	12µM*	?	?	i	-57%
COc1ccc(C(=O)NNC(=S)NC(=O)c2cc(-c3ccccc3)nc3ccccc23)cc1	6%	?	4%	18µM*	i	-59%
N/C(=N\OC(=O)c1ccccc1Cl)c1ccccn1	16µM*	-10%	3%	/	i	-61%
Cc1ccc(C)c(N(CC(=O)NC2CCCC2)C(=O)c2oc(C(C)(C)C)cc2C)c1	?	?	?	?	?	22µM*
Fc1ccc(/C=C\c2nccc3c2[nH]c2ccccc23)cc1	14%[11.3 µM]	-12%	?	?	i	-50%
O=S(=O)(NCc1csc(-c2cccs2)n1)c1ccc(Cl)cc1	-11%	1%	?	?	/	-24%
Cc1ccc(S(=O)(=O)N2C[C@H]3N(C(=O)OC(C)C)N(C(=O)OC(C)C)C[C@H](OC(=O)NCc4ccccc4)[C@@]3(O)C2)cc1	-22%	/	?	/	?	-7%
COc1ccc(/C(N)=N/OC(=O)Cc2ccc(OC)c(OC)c2)cc1	-12%	-13%	1%	15µM*	i	-11%
COC(=O)c1ccccc1NC(=O)c1cc(-c2ccc(Cl)cc2)on1	10%	2%	-21%	4%	i	-1%
CCC(=O)Oc1ccc(C2Nc3ccccc3-c3nnc(SC)nc3O2)cc1 (centres undefined)	-8%	0%	23%	6%	i	9%
Cc1ccc(O)c(-c2cc(-c3cccc(F)c3)n[nH]2)c1	29%	?	22µM*	?	i	-84%
Cc1ccsc1C(=O)N(C)C1CCS(=O)(=O)C1 (centres undefined)	0%	-5%	15%	-9%	i	3%
COc1ccc(-n2c(-c3ccco3)nc3c(cnn3-c3ccccc3C)c2=O)cc1	-14%	2%	?	14%	i	0%
Cc1cccc(NC(=O)Cn2c(=O)n(CCCCCC(=O)NCc3ccccc3)c(=O)c3sccc32)c1	?	-11%	?	?	22µM*	-47%
Cc1ccc(S(=O)(=O)NCCCNS(=O)(=O)c2ccccc2[N+](=O)[O-])cc1	-24%	3%	-17%	18µM*	i	-8%
CN(C)CCNC(=O)c1ccc(-n2c(-c3ccccc3)cc3c2CCCC3)cc1	/	0%	?	23µM*	/	18µM*
Cc1ccc(-n2c(SCc3cccc(F)c3)nc3[nH]ncc3c2=O)cc1C	-14%	-6%	?	/	?	20µM*
COC(=O)CSC1=C(C#N)C(c2ccc3c(c2)OCO3)C2=C(CCCC2=O)N1 (centres undefined)	6%	2%	7%	17%	i	-15%
COc1ccc(NC(=O)c2ccc(-c3nc(CSc4ccccc4)c(C)o3)cc2)cc1OC	-12%	-15%	?	?	i	-84%
SMILES	ATXN2 expr inh	A549 tox	TGFb inhibitor	Nrf2 block	ATXN viability	HepG2 viability
CCCCOc1ccc(C(=O)CCN2CCOCC2)cc1	19µM*	1%	?	1%	/	-69%
Cc1ccc(S(=O)(=O)c2nc(S(C)(=O)=O)sc2N2CCC3(CC2)OCCO3)cc1	-4%	-13%	-10%	?	i	5%
c1ccc2c(c1)Nc1ccncc1S2	14%	-21%	?	29µM*	i	31%
Cn1cc(CN2CCC(C(=O)Nc3cccc(-c4cccc(F)c4)c3)CC2)cn1	-23%	-5%	11µM*	3%	i	-58%
CCOC(=O)c1c(NC(=O)CSc2nc(-c3ccc(OC)cc3)cc(C(F)(F)F)n2)sc(C)c1C	4%	5%	1%	3%	i	-2%
CCOc1ccc2[nH]c3c(N4CCN(C(=O)c5ccco5)CC4)ncnc3c2c1	?	1%	-11%	?	i	-34%
CCc1c(C)sc(NC(=O)c2cc3nc(-c4ccc(OC)cc4)cc(C(F)(F)F)n3n2)c1C(=O)OC	7%	7%	-1%	0%	i	1%
O=C(CN1C(=O)COc2ccc(S(=O)(=O)N3CCOCC3)cc21)N1CCN(c2ccccc2)CC1	12%	-1%	16%	16%	i	9%
CC[C@]12c3[nH]c4ccccc4c3CCN1C(=O)C(CC(=O)NCc1cccc(C(F)(F)F)c1)C[C@@H]2C(=O)N1CCN(C(=O)C2CC2)CC1 (some centres undefined)	-1%	-17%	?	-16%	i	-21%
COc1cccc(CNc2nc(NCC3CC3)nc3ccsc23)c1OC	0%	/	?	/	16µM*	-47%
CC(C)Cn1nc(NC(=O)c2cccs2)c2cc3ccccc3nc21	/	4%	?	16µM*	/	-12%
CCOc1ccc(NC(=O)C2CCCN(c3nn4cc(-c5ccc(OC)cc5)nc4s3)C2)cc1 (centres undefined)	/	-1%	?	7.3µM*	/	-9%
O=C(c1ccccc1)c1ccccc1N1C(=O)C=CC1=O	?	-5%	?	-22%	/	-22%
COc1ccc(-c2nc3ccccc3n2Cc2ccc(Cl)cc2)cc1	-37%	-10%	16µM*	?	?	-117%
CCCCn1cnc2c(SCc3ccccc3)nc(N)nc21	47%	4%	4%	0%	i	5%
COc1ccccc1NC(=O)Nc1nc(C(N)Cc2ccc(Cl)cc2)cs1 (centres undefined)	?	/	?	/	?	-91%
Cc1ccc(S(=O)(=O)c2cn(CC(=O)Nc3ccc4c(c3)OCO4)c3ccc(F)cc3c2=O)cc1	2%	-7%	?	5%	?	-4%
O=C(/C=C/c1cccnc1)c1ccc(O)cc1	35%	-16%	?	1%	i	-3%
CCc1nnc(NC(=O)c2ccc(S(=O)(=O)N(C)c3ccccc3)cc2)o1	?	-16%	-11%	?	i	3%
Cc1ccc(NC(=O)Cn2cc(C=O)c3ccccc32)cc1	-9%	0%	7.9µM*	2%	i	-29%
